Test results taken from PubChem BioAssay (EPA / NIEHS).
Records with an inconclusive call do not appear. Active and inactive are the calls of the source. How the source made its calls, unless noted: active means hit-call score of the fitted dose curve at least 0.9, where 1 is the maximum; inactive means score below 0.9.

What was measured:
[1] = CCTE_Shafer_MEA_dev_firing_rate_mean: CCTE's Neural Network Formation Assay for Mean Firing Rate, Shafer Lab (AID 2284031)
Procedure, shortened: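 Extracellular spike frequency, AUC over DIV 5–12 recordings, in rat cortical neuron MEA cultures dosed from plating; loss direction vs DMSO.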

[2] = CCTE_Shafer_MEA_dev_active_electrodes_number: CCTE's Neural Network Formation Assay for Number of Active Electrodes, Shafer Lab (AID 2284040; active means hit-call score of the fitted dose curve at least 0.9, where 1 is the maximum)
Procedure, shortened: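 Developing rat cortical networks on MEAs, exposed DIV 0–12. Value is the AUC of active-electrode counts (≥5 spikes/min) from days 5, 7, 9, 12, relative to DMSO.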

[3] = CCTE_Shafer_MEA_dev_burst_rate: CCTE's Neural Network Formation Assay for Burst Rate, Shafer Lab (AID 2284042)
Procedure, shortened: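 Primary rat cortical neurons on PEI-coated 48-well MEA plates (laminin added with cells at plating) (16 electrodes/well), exposed from plating to day 12, dosing renewed at DIV 5 and 9. Burst rate averaged over active electrodes, recorded DIV 5, 7, 9, 12, summarized as AUC; loss versus DMSO.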

[4] = CCTE_Shafer_MEA_dev_bursting_electrodes_number: CCTE's Neural Network Formation Assay for Number of Bursting Electrodes, Shafer Lab (AID 2284043; active means hit-call score of the fitted dose curve at least 0.9, where 1 is the maximum)
Procedure, shortened: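 Rat cortical primary neurons, 48-well MEA, 16 electrodes/well; dosing DIV 0–12, re-dosed with full media change DIV 5, 9. Recordings DIV 5/7/9/12, AxIS adaptive spike detector; bursting electrode = ≥1 burst/2 min. AUC across days; loss of signal vs DMSO.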

[5] = CCTE_Shafer_MEA_dev_per_burst_interspike_interval: CCTE's Neural Network Formation Assay for Burst Interspike Interval, Shafer Lab (AID 2284044);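 further: mean spike spacing inside bursts as AUC over recordings on days 5 7 9 12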
Procedure, shortened: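 Mean interspike interval within single-electrode bursts, averaged over bursting electrodes, from rat cortical cultures on MEA plates recorded on days 5, 7, 9 and 12. Continuous compound exposure from plating; trapezoidal AUC fitted downward relative to DMSO.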

[6] = CCTE_Shafer_MEA_dev_burst_duration_mean: CCTE's Neural Network Formation Assay for Mean Burst Duration, Shafer Lab (AID 2284045)
Procedure, shortened: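 Rat cortical cultures, 1.5 x 10^5 cells/well with laminin drop; continuous dosing days 0–12, media plus treatment refreshed DIV 5, 9. AxIS adaptive spike detection; mean single-electrode burst duration, AUC over four recordings, negative direction vs DMSO.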

[7] = CCTE_Shafer_MEA_dev_inter_network_spike_interval_mean: CCTE's Neural Network Formation Assay for Mean Inter-network Spike Interval, Shafer Lab (AID 2284047)
Procedure, shortened: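 Primary rat cortical neurons on 16-electrode MEA wells, exposed from plating day 0 through DIV 12, compound renewed at DIV 5 and 9 media changes. Mean interval between network-spike peaks recorded DIV 5, 7, 9, 12; collapsed as trapezoidal AUC, fitted downward versus DMSO.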

[8] = CCTE_Shafer_MEA_dev_network_spike_number: CCTE's Neural Network Formation Assay for Number of Network Spikes, Shafer Lab (AID 2284048);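 further: synchronized bursts across electrodes counted on days 5 7 9 12 and integrated as AUC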
Procedure, shortened: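 Rat cortical primary cultures on 48-well MEA (16 electrodes/well); continuous exposure DIV 0–12, full medium and treatment exchange DIV 5, 9. Readout: network spike count, AxIS adaptive detection, recordings DIV 5/7/9/12 collapsed to AUC; loss-of-signal fit, DMSO baseline.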

[9] = CCTE_Shafer_MEA_dev_network_spike_peak: CCTE's Neural Network Formation Assay for Mean Number of Electrodes in Network Spike, Shafer Lab (AID 2284049)
Procedure, shortened: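 Network-spike peak electrode count from recordings on days 5, 7, 9 and 12 was combined as trapezoidal area under the curve. Rat cortical cultures were treated continuously from plating, with compound renewed at each feed (DIV 5, 9); fits versus DMSO.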

[10] = CCTE_Shafer_MEA_dev_spike_duration_mean: CCTE's Neural Network Formation Assay for Mean Spike Duration, Shafer Lab (AID 2284051);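 further: mean network spike duration pooled as area under curve over DIV 5 to 12 recordings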
Procedure, shortened: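 Primary rat cortical neurons on 16-electrode MEA wells (PEI-coated, laminin in plating drop), exposed from plating through DIV 12 with compound renewed at DIV 5 and 9. Mean network-spike duration recorded DIV 5, 7, 9, 12; trapezoidal AUC across days, DMSO baseline.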

[11] = CCTE_Shafer_MEA_dev_network_spike_duration_std: CCTE's Neural Network Formation Assay for Standard Deviation of Network Spike Duration, Shafer Lab (AID 2284052);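 further: area under curve of spike duration SD across recording days 5 to 12; hits are decreases in network spike duration SD versus DMSO vehicle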
Procedure, shortened: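 Primary rat cortical neurons on PEI-coated 16-electrode MEA wells, exposed from plating day 0 through day 12 with compound renewed at DIV 5 and 9. Network spike duration SD recorded on days 5, 7, 9, 12, collapsed as trapezoidal AUC; loss-of-signal fit versus DMSO.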

[12] = CCTE_Shafer_MEA_dev_per_network_spike_spike_number_mean: CCTE's Neural Network Formation Assay for Mean Number of Spikes in a Network Spike, Shafer Lab (AID 2284053)
Procedure, shortened: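 Primary rat cortical neurons on 48-well, 16-electrode MEA plates were exposed from plating to DIV 12, with dosing renewed on DIV 5 and 9. Spikes per network spike (0.05 s peak window) were recorded on DIV 5, 7, 9 and 12 and collapsed as trapezoidal AUC versus DMSO.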

[13] = CCTE_Shafer_MEA_dev_per_network_spike_spike_percent: CCTE's Neural Network Formation Assay for Percent of Spikes in a Network Spike, Shafer Lab (AID 2284054)
Procedure, shortened: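 Read-out: percent of spikes falling in a 0.05 s window at network-spike peak, from spontaneous MEA recordings on days 5, 7, 9 and 12; trapezoidal AUC; loss of signal versus DMSO. Rat cortical cultures, compound present throughout.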

[14] = CCTE_Shafer_MEA_dev_mutual_information_norm: CCTE's Neural Network Formation Assay for Mutual Information Normalization, Shafer Lab (AID 2284091)
Procedure, shortened: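 Neurons from rat cortex were seeded at 1.5 x 10^5 cells/well onto PEI-coated MEAs in a laminin drop, then exposed to compound from day 0 for twelve days. Network recordings on four days gave mutual information, summarised by AUC relative to DMSO.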

[15] = CCTE_Shafer_MEA_dev_correlation_coefficient_mean: CCTE's Neural Network Formation Assay for Mean Correlation Coefficient, Shafer Lab (AID 2284093)
Procedure, shortened: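 Spontaneous activity recorded on days 5, 7, 9 and 12 post-plating; pairwise spike correlations are averaged across active electrodes and collapsed to an area-under-curve. Rat cortical cultures are dosed from plating through 12 days, with compound renewed at media changes.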

[16] = CCTE_Mundy_HCI_Cortical_Synap_Neur_Matur_NeuriteSpotCountPerNeuriteLength: CCTE's Synaptogenesis and Neurite Maturation Assay in rat cortical cells for Neurite Spot Count per Neurite Length, Mundy Lab (AID 2284210)
Procedure, shortened: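 Read-out: synaptophysin puncta counted along MAP2-stained neurites, normalised to neurite length, by automated high-content imaging. Rat cortical cells; AraC DIV 5; chemical dosing DIV 7; termination DIV 12. DMSO baseline.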

[17] = CCTE_Mundy_HCI_Cortical_Synap_Neur_Matur_BPCount: CCTE's Synaptogenesis and Neurite Maturation Assay in rat cortical cells for Branch Point Count, Mundy Lab (AID 2284211)
Procedure, shortened: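 In this multiplexed morphology assay, cortical cells from rat receive chemicals at DIV 7 and are fixed at DIV 12, then immunostained and imaged; branch points are counted, with DMSO as baseline.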

[18] = CCTE_Mundy_HCI_Cortical_NOG_NeuriteCount: CCTE's Neurite Outgrowth Assay in rat cortical cells for Neurite Count, Mundy Lab (AID 2284212);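 further: cells fixed about two days after chemical exposure began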
Procedure, shortened: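 Rat cortical primary cells; compound added 2 h post-plating, 1/10 dilution of working solution. Anti-betaIII-tubulin/AF488 ICC; ArrayScan neurite count vs DMSO.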

[19] = CCTE_Mundy_HCI_Cortical_NOG_NeuriteLength: CCTE's Neurite Outgrowth Assay in rat cortical cells for Neurite Length, Mundy Lab (AID 2284213)
Procedure, shortened: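 First, rat primary cortical cells were plated and, 2 h later, given test chemical as a 1/10 dilution. Finally, βIII-tubulin immunostaining enabled automated imaging of neurite length.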

[20] = CCTE_Mundy_HCI_Cortical_Synap_Neur_Matur_NeuriteLength: CCTE's Synaptogenesis and Neurite Maturation Assay in rat cortical cells for Neurite Length, Mundy Lab (AID 2284214)
Procedure, shortened: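 DMSO-normalised neurite length, from high-content imaging of anti-MAP2-stained rat cortical cells fixed at DIV 12. Glia were suppressed with AraC (DIV 5) before chemical exposure from DIV 7.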

[21] = CCTE_Mundy_HCI_Cortical_Synap_Neur_Matur_SynapseCount: CCTE's Synaptogenesis and Neurite Maturation Assay in rat cortical cells for Synapse Count, Mundy Lab (AID 2284218)
Procedure, shortened: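 Endpoint: synapses/neuron by HCI (synaptophysin puncta on MAP2-labelled neurites, Hoechst nuclei). Rat primary cortical cells, AraC DIV 5, dosed DIV 7, fixed DIV 12; DMSO negative control.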

[22] = CCTE_Mundy_HCI_hN2_NOG_NeuronCount: CCTE's Neurite Outgrowth Assay in human hN2 cells for Neuron Count, Mundy Lab (AID 2284221; active means hit-call score of the fitted dose curve at least 0.9, where 1 is the maximum)
Procedure, shortened: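 Read-out is the number of betaIII-tubulin-positive neurons imaged by automated high-content analysis, with DMSO as negative control.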

[23] = CCTE_Mundy_HCI_Cortical_Synap_Neur_Matur_NeuriteCount: CCTE's Synaptogenesis and Neurite Maturation Assay in rat cortical cells for Neurite Count, Mundy Lab (AID 2284222);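 further: exposure from day 7 to day 12 in vitro with readout at day 12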
Procedure, shortened: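 Rat primary cortical cells; AraC added at DIV 5, chemicals dosed with media change at DIV 7 through DIV 12. MAP2/synaptophysin/Hoechst immunostaining, high-content imaging of neurite number; fitted relative to DMSO.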

[24] = CCTE_Mundy_HCI_Cortical_Synap_Neur_Matur_CellBodySpotCount: CCTE's Synaptogenesis and Neurite Maturation Assay in rat cortical cells for Cell Body Spot Count, Mundy Lab (AID 2284223)
Procedure, shortened: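 High-content imaging counts synaptophysin puncta on neuronal cell bodies per neuron after MAP2/synaptophysin immunostaining. Rat primary cortical cells, glia arrested with AraC at DIV 5, were exposed DIV 7–12; signal decrease measured against DMSO.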

[25] = CCTE_Mundy_HCI_Cortical_NOG_NeuronCount: CCTE's Neurite Outgrowth Assay in rat cortical cells for Neuron Count, Mundy Lab (AID 2284236; active means hit-call score of the fitted dose curve at least 0.9, where 1 is the maximum;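 further: neurons counted by imaging betaIII-tubulin and Hoechst stained cortical cells; cells exposed to compound for about 48 hours before fixation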)
Procedure, shortened: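 Read-out: neuron number by high-content imaging of betaIII-tubulin (Alexa Fluor-488) and Hoechst-labelled rat primary cortical cells.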

[26] = CCTE_Mundy_HCI_Cortical_NOG_BPCount: CCTE's Neurite Outgrowth Assay in rat cortical cells for Branch Point Count, Mundy Lab (AID 2284237)
Procedure, shortened: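 Measured 50.33 h after dosing, this morphology endpoint uses rat primary cortical cultures labelled for betaIII-tubulin. Branch points are quantified by high-content imaging, with DMSO as negative control and baseline.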

[27] = CCTE_Mundy_HCI_hNP1_Casp3_7: CCTE's Caspase-Glo 3/7 Assay in human neuroprogenitor cells for Apoptosis, Mundy Lab (AID 2284240)
Procedure, shortened: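 Luminescent caspase-3/7 readout, 26.5 h post-dose, in human neural progenitor cells from WA09 embryonic stem cells. Cells grew 40–44 h at 37 °C, 5% CO2 before chemical addition. Activity analysed as signal increase over DMSO baseline.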

[28] = CCTE_Mundy_HCI_Cortical_Synap_Neur_Matur_NeuronCount: CCTE's Synaptogenesis and Neurite Maturation Assay in rat cortical cells for Neuron Count, Mundy Lab (AID 2284242; active means hit-call score of the fitted dose curve at least 0.9, where 1 is the maximum;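 further: hits reduce neuron count versus DMSO baseline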)
Procedure, shortened: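 Measured at DIV 12: fluorescently labelled neurons (Hoechst nuclei, MAP2) in rat primary cortical cultures, counted by high-content imaging. AraC suppressed glia from DIV 5; DMSO served as negative control.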

Measured: AC50

C[C@H](N)Cc1ccccc1
active: [28] 43.6 nM
inactive: all other assays above
